Experimental data reported in PubChem BioAssay (NCI).
This is part of a sample that, as a whole, favours compounds with a hit. Of some 83,000 tested, about 20% had one in any assay.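 Treatment: one concentration, 48 hours, 96-well format. Scoring: percent growth, with anything below 10 considered active.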 A number with no mark means an inactive call. Active and inactive are the calls of the source.

Tests used:
Test in all cases: NCI-60 one-dose screen, 48 h (100 = growth as untreated, 0 = no growth, -100 = all killed)
Settings in all cases: 10 µM unless noted
[1] = test system: DU-145 prostate
[2] = test system: K-562 leukemia
[3] = test system: MALME-3M melanoma
[4] = test system: MDA-MB-231 breast
[5] = test system: RXF 393 renal
[6] = test system: SF-268 CNS
[7] = test system: SF-295 CNS
[8] = test system: SF-539 CNS
[9] = test system: UACC-257 melanoma
[10] = test system: M14 melanoma
[11] = test system: HT29 colon
[12] = test system: SNB-19 CNS
[13] = test system: PC-3 prostate
[14] = test system: SK-MEL-5 melanoma
[15] = test system: UACC-62 melanoma
[16] = test system: LOX IMVI melanoma
[17] = test system: SK-MEL-28 melanoma
[18] = test system: SNB-75 CNS
[19] = test system: U251 CNS

SMILES | growth [1] | growth [2] | growth [3] | growth [4] | growth [5] | growth [6] | growth [7] | growth [8] | growth [9] | growth [10] | growth [11] | growth [12] | growth [13] | growth [14] | growth [15] | growth [16] | growth [17] | growth [18] | growth [19]
CN1CCN(CCCOc2cccc3nc(Nc4ccc(F)c(F)c4)ccc23)CC1 | 7.31% (active) | -41.5% (active) | -64.8% (active) | -69.9% (active) | 16.4% | 26% | -65% (active) | -53.5% (active) | -76.7% (active) | -78.5% (active) | -69.5% (active) | -17.4% (active) | -43.6% (active) | -100% (active) | -75.4% (active) | -87.7% (active) | -82.3% (active) | – | –
CO[C@H]1CC(=O)n2c3ccccc3c3c4c(c5c6ccccc6n1c5c32)C(=O)NC4=O | 42.3% | 76.3% | 50.2% | 71.4% | 62.4% | 68.9% | 11.3% | 57% | 73.5% | 62.2% | 26.3% | 98.4% | 54.6% | 60.7% | 44.9% | 63.8% | 39.9% | 4.5% (active) | 46.8%
O=C(C1CCCCC1)[C@@H]1[C@]2(C(=O)NC3CCCCC32)[C@@H]2CCCN2[C@@]12C(=O)NC1CCC(Cl)CC12 (some centres not stated) | -98% [100 µM] (active) | -66% [100 µM] (active) | -66.4% [100 µM] (active) | -71.7% [100 µM] (active) | -66.6% [100 µM] (active) | -77.4% [100 µM] (active) | -92.5% [100 µM] (active) | -93.3% [100 µM] (active) | -77.8% [100 µM] (active) | -83.2% [100 µM] (active) | -85.2% [100 µM] (active) | -92.5% [100 µM] (active) | -87.9% [100 µM] (active) | -97.1% [100 µM] (active) | -95.4% [100 µM] (active) | -83.4% [100 µM] (active) | -83% [100 µM] (active) | -68.8% [100 µM] (active) | -90.6% [100 µM] (active)
O=S(=O)(NCCNc1nccc(-c2c(-c3ccc(F)c(O)c3)nc3sccn23)n1)c1ccc(F)cc1 | 34.4% | 14.7% | 5.92% (active) | 25.5% | -4.56% (active) | 37.3% | 53.4% | 44.3% | 32.1% | 15.5% | 16.7% | 59.1% | 29.9% | -41.5% (active) | 4.93% (active) | 16.6% | 20.5% | 64.1% | 45.5%
Cc1ccc(N2C(=O)CCC2=O)cc1 | 112% | 113% | 108% | 93.7% | 121% | 103% | 99.7% | 101% | 109% | 90.9% | 98.9% | 104% | 99.5% | 100% | 98% | 102% | 105% | 103% | 105%
O=C(N/N=C/c1cc(Cl)ccc1O)c1ccccc1Nc1ccnc(C(F)(F)F)c1 | 25.8% | 89.3% | -18.7% (active) | 50.4% | 58.3% | 18.3% | 28.9% | -4.43% (active) | 42.8% | 23.6% | 39.2% | 21% | 32.9% | 2.92% (active) | -12% (active) | 13.2% | 59.1% | 57.6% | 16.7%
